# Compound activity (PubChem BioAssay)
# IMPase inh: qHTS Assay for Identifying the Cell-Membrane Permeable IMPase Inhibitors | 120,000 tested, under 10 active | AID 901, 2007 | CHO-M1 cells, IP1 accumulation, HTRF TR-FRET ratio | inhibition (IP1 accumulation), % at 46.1 µM | Inositol monophosphatase 1 (Rattus norvegicus), P97697; active means well fitted curve in the direction sought with a large enough effect in the signal ratio, not every such curve was filed as active; inconclusive means small, poorly fitted or top-dose-only effect, or a change in a side signal; inactive means no such curve, though single readings can be large or run the other way; the % refers to the signal ratio;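 further: cells stimulated with carbachol in lithium chloride buffer; plate controls were DMSO basal wells for no effect and reference inhibitor wells for full effect; higher means more IMPase inhibition seen as more IP1 and lower FRET ratio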
# Target sequence (P97697 whole entry, looked up): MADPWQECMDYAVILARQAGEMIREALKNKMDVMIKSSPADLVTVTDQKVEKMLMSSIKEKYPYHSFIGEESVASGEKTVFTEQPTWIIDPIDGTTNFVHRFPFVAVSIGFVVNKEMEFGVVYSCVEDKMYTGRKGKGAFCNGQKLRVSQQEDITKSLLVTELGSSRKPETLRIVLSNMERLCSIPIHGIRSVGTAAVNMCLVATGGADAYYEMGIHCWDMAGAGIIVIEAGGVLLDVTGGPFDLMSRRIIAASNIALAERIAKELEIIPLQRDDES
#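 The IP-One HTRF competitive assay in carbachol-stimulated CHO-M1 cells quantifies cellular IP1. Compounds spanned up to 46 uM final, and activity is expressed as AC50 from concentration-response fits of the ratio and donor data.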
# PNC assembly inh: High Content Assay for Compounds that inhibit the Assembly of the Perinucleolar Compartment; PC3M PTB-GFP, PNC prevalence imaging, 16 h; active compounds read low; activity change (PNC), negative = inhibition, % at 10 µM; actives 3.1% (n = 140,000);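 active means readout at or below -70, meaning at least 70% loss of cells showing the perinucleolar compartment, a nuclear body marking cancer cells; inconclusive means readout between -30 and a set limit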;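 further: plate controls were DMSO wells for no effect and camptothecin positive control wells for full effect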
#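 PC3M cells stably expressing PTB-GFP, 750–1000 cells/well, treated 16 h at 37 °C with compound (23 nl of library stock), in duplicate. After paraformaldehyde fixation and Hoechst stain, imaged at 20x; PNC prevalence scored by image analysis.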
# IMPase Li cell: qHTS Assay for Identifying the Cell-Membrane Permeable IMPase Inhibitors: Potentiation with Lithium | CHO-M1 cells, IP1 TR-FRET (IP-One), carbachol + lithium | Potency, µM (top dose mostly 59.4 µM), for inactives: at the highest dose activity, negative = IMPase inhibition, actives largely listed as inhibitors | actives 0.35% (n = 210,000) | AID 1457, 2008;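 further: IP1 builds up when IMPase is blocked and the TR-FRET signal falls; potency means the concentration at half of the fitted maximal effect; plate controls were basal vehicle for no effect and high inhibitor control for full effect; nearly all actives have a fitted effect of over 50% in size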
#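 Test compounds were applied to CHO-M1 cells previously cultured for 16–30 h at 2000 per well. A small lithium amount accompanied them; after 30 min at 37C, IP1 was quantified by TR-FRET.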
# 12-hLO inh: qHTS Assay for Inhibitors of 12-hLO (12-human lipoxygenase); AID 1452, 2008; actives 0.12% (n = 150,000); purified 12-hLO, xylenol orange hydroperoxide absorbance; Potency, µM (highest dose often 57.1 µM), inactives show top-dose activity change, negative = inhibition, most hits filed as inhibitors; further: potency means the concentration at half of the fitted maximal effect; nearly all actives have a fitted effect of over 55% in size
#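 150 nM 12hLO, 25 mM Hepes pH 7.0 + 0.01% Triton X-100; cpd preinc 15 min RT; 40 uM arachidonic acid, 30 min RT; Fe-XO 30 min; A573/A405 ratio as read-out.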
# HPGD inh: qHTS Assay for Inhibitors of HPGD (15-Hydroxyprostaglandin Dehydrogenase); 15-hydroxyprostaglandin dehydrogenase [NAD(+)] (Homo sapiens), P15428; actives 4.3% (n = 150,000); purified HPGD, NADH fluorescence kinetic, PGE2 substrate; Potency, µM, without a hit: at the highest dose activity change, negative = inhibition, actives largely listed as inhibitors; AID 894, 2007; active means well fitted inhibition curve with a large enough effect, not every such curve was filed as active; inconclusive means small, poorly fitted or top-dose-only effect, or another doubt; inactive means no such curve, though single readings can be large or run the other way; further: potency means the concentration at half of the fitted maximal effect
#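 20 nM HPGD preincubated 15 min at room temperature with compound in 50 mM Tris-HCl pH 8, 0.01% Tween 20. Started with 1 mM NAD+ and 30 uM prostaglandin E2; NADH fluorescence (360/450 nm) read 5 times over 30-s intervals, last minus first.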
# ALDH1A1 block: qHTS Assay for Inhibitors of Aldehyde Dehydrogenase 1 (ALDH1A1); Aldehyde dehydrogenase 1A1 (Homo sapiens), P00352; actives 7.3% (n = 220,000); Purified ALDH1A1, NADH fluorescence, propionaldehyde substrate; Potency, µM (highest dose often 75.3 µM), without a hit: top-dose activity, negative = inhibition, usual class: inhibitors; active means well fitted inhibition curve with a large enough effect, not every such curve was filed as active; inconclusive means small, poorly fitted or top-dose-only effect, or another doubt; inactive means no such curve, though single readings can be large or run the other way;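 further: potency means the concentration at half of the fitted maximal effect; plate controls were no enzyme wells and a reference inhibitor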
# Target sequence (P00352 whole entry, looked up): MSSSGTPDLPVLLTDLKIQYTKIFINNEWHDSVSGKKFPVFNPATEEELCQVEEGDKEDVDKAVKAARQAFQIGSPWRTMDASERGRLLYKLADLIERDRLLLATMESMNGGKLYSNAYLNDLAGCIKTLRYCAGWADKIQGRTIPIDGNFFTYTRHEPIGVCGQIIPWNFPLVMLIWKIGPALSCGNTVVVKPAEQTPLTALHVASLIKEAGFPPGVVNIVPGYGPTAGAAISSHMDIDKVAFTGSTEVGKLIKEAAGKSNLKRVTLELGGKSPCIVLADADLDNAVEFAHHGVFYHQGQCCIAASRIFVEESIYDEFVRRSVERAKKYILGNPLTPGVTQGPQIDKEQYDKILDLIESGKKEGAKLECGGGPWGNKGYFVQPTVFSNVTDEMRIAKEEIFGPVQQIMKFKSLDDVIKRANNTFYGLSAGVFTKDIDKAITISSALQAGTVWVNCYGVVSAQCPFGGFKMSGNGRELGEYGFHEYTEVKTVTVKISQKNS
# * = called active by the depositor; ? = inconclusive; . = no result shown; [ ] = remark or other dose. This is a sample that favours compounds with a hit; in the whole collection about 11% have one here. Unless noted, the call rests on the fitted dose curve; in most records, active means well fitted curve in the direction sought with a large enough effect; inconclusive means small, poorly fitted or top-dose-only effect, or another doubt; inactive means no such curve, though single readings can be large; an effect the other way counts as inactive or inconclusive. Unless noted, on the % scale 0 is the no-effect control and ±100 the full control effect.
SMILES,IMPase inh,PNC assembly inh,IMPase Li cell,12-hLO inh,HPGD inh,ALDH1A1 block
COc1ccc(OCC2CC3C(CCC(C)C3c3ccc(Br)cc3)C(=O)O2)cc1 (configuration not stated),.,.,.,.,.,0%[13.5 µM]
O=C(Nc1cc(Cl)ccc1Cl)N1CCCC1,.,.,.,.,.,0%
Oc1ccc(C=Nc2ccc3ncccc3c2)c(O)c1,27,12,5%[38.3 µM],-29%,?,28µM*
NS(=O)(=O)c1ccc(N=Nc2ncccc2O)cc1,.,.,6%,1%[11.4 µM],-13%,8%[13.5 µM]
O=C(CSc1nnnn1Cc1ccccc1)NCC(=O)c1ccccc1,11,?,-7%[38.3 µM],0%,-10%,8.9µM*
CC(N)=NCCCC[C@H](N)C(=O)O,2,.,12%,-3%,-5%,-4%
Cc1cc2nc([C@H](C)C(=O)c3ccc(Cl)cc3)c(=O)[nH]c2cc1C,.,.,-1%,1%[11.4 µM],-11%,3%[13.5 µM]
CCOC(=O)C(C(=O)Nc1cccc(C)c1)C1CCCCC1 (configuration not stated),-3,?,35%[38.3 µM],0%,-8%,6%
COC(=O)C1=C(C)NC(C)=C(C(=O)OC)C1c1cc2ccc(C)cc2[nH]c1=O,1,14,-1%[38.3 µM],-13%,-15%,?
COCCCNC(=S)Nc1ccccc1[N+](=O)[O-],.,.,-2%,.,.,22µM*
CC(=O)c1cc(C#N)c(SCC(=O)O)nc1C,1,?,0%[38.3 µM],-1%,-6%,1%
COc1ccc(C)cc1NC(=O)CNc1ccccc1CN(C)C1CCCCC1,.,.,20%,.,.,20µM*
Cc1ccc(/C(O)=C2\C(=O)C(=O)N(Cc3cccnc3)C2c2ccccc2[N+](=O)[O-])cc1 (configuration not stated),.,-13,5%,-6%,-7%,7.1µM*
Cc1nnc(NC(=O)C(C)Oc2ccc3c(C)cc(=O)oc3c2)s1 (configuration not stated),12,-107*,31%[38.3 µM],7%,?,?
O=C(c1ccc([N+](=O)[O-])cc1)N1CCc2ccccc2C1,.,8,5%,-1%,28µM*,5%
CCN1C(=O)c2cccc3c(NC(=O)C4CCCCC4)ccc1c23,27,?,.,-2%,.,4µM*
COc1ccc(NC(=S)NC(C)c2ccncc2)cc1OC (configuration not stated),.,.,-2%,.,.,1%
CC(=O)N1CCC(=NNC(=O)c2cccs2)CC1,.,-109*,-7%,1%,0%,-16%
O=C(C1=C[C@H](C2CCCCC2)C[C@H](OCCCCO)O1)N1CCN(Cc2ccccc2)CC1,.,.,3%,.,.,14µM*
CC(=O)N1c2ccccc2C(=O)C1N1CCCCC1 (configuration not stated),-1,?,0%[38.3 µM],-2%,-17%,28µM*
COc1ccc2c(c1)C(=O)[C@H](OC(=O)N[C@H]1CCCc3ccccc31)[C@@H](c1ccc(OC)c(Br)c1)O2,.,.,5%,.,-10%,?
N#CC1=C(SCC(=O)c2ccccc2)NC2=C(C(=O)CCC2)C1c1ccco1 (configuration not stated),5,-89*,2%[38.3 µM],?,?,8.9µM*
COC(=O)c1c(NC(=O)CSc2ncnc3[nH]ncc23)sc2c1CCC2,.,.,-8%,.,.,14µM*
O=c1cc(-c2ccccc2)nc2nc(CCc3ccccc3)[nH]n12,4,-107*,14%[38.3 µM],-2%,-9%,-3%
O=C(Nc1ccc(Cl)cc1)N1CCCN(Cc2ccc(F)cc2)C1,6,-15,61%[38.3 µM],-4%,25µM*,4%
SMILES,IMPase inh,PNC assembly inh,IMPase Li cell,12-hLO inh,HPGD inh,ALDH1A1 block
CC(=O)C1=C(C)NC(SCC(=O)c2ccc(Cl)c(Cl)c2)=C(C#N)C1c1ccco1 (configuration not stated),8,15,10%[38.3 µM],?,22µM*,2.8µM*
Cc1ccc(NC(=O)c2cc3c(s2)CCC3)cc1S(=O)(=O)N1CCOCC1,0,37,25%[38.3 µM],-8%,-9%,1.1µM*
CC(=O)c1cccc(NC(=O)c2ccc(NS(=O)(=O)c3c(C)noc3C)cc2)c1,-5,-17,-30%[38.3 µM],-2%,-13%,?
COc1cccc(Cn2c(=O)c(-c3ccccc3)nc3cncnc32)c1,.,.,6%,.,.,?
COC(=O)c1ccccc1S(=O)(=O)N(Cc1cc2ccc(OC)cc2[nH]c1=O)CC1CCCO1 (configuration not stated),-1,-98*,28%[38.3 µM],-10%,-7%,2%
CC(C)CNC(=O)c1cc(-c2ccc(Cl)c(Cl)c2)on1,0,29,10%[38.3 µM],-2%,-11%,-12%
Nc1nncn1C(=O)CCCOc1ccc(Cl)cc1Cl,1,?,-9%[38.3 µM],-1%,?,5%
CC(=O)c1ccc(NS(=O)(=O)c2ccc(C(C)(C)C)cc2)cc1,.,.,12%,.,.,13µM*
CCc1cc2c(SCC(=O)NC3CCS(=O)(=O)C3)ncnc2s1 (configuration not stated),.,.,-2%,.,.,8%
Cc1ccc(Sc2ccc(NC(=O)CCl)cc2)cc1C,.,-6,-2%,-8%,?,2µM*
CCOc1ccc(N(CC(=O)NC(C(C)C)C(C)C)S(=O)(=O)c2ccc(OC)c(OC)c2)cc1,.,.,6%,.,.,-1%
COc1cc(CN(C)CC(=O)c2[nH]c(C)c(C(C)=O)c2C)ccc1OC(F)F,23,-29,18%[38.3 µM],-2%,-17%,3.5µM*
COc1cc(Cn2c(=O)sc3ccccc32)ccc1OCCC(C)C,3,.,.,.,.,.
O=C(Nc1cccc(C(F)(F)F)c1)c1ccc2nc(-c3ccco3)c(-c3ccco3)nc2c1,11,19,29%[38.3 µM],-16%,?,0.4µM*
Cc1c(N/N=C(\C#N)C(=O)c2ccc(Cl)cc2)c(=O)n(-c2ccccc2)n1C,.,-13,16%,?,28µM*,?
COc1ccccc1C(=O)N/C(=C\c1ccc(Br)cc1)C(=O)NCC(=O)O,.,23,-5%,1%,-1%,5%
Cc1cccc2c1[nH]c1nc(N/N=C\c3ccco3)nnc12,1,21,0%,5%,-7%,-16%
Nc1c(C(=O)O)cnc2c(-c3ccc(Cl)cc3)cnn12,.,.,23%,.,.,?
